# HCMV antiviral – human cytomegalovirus inhibition. HFF cells, HCMV-luciferase reporter, 72 h; active compounds read low. activity change, negative = inhibition, % at 57.5 µM. 4.5% of 410,000 active. AID 1259415; in the data active = activity change below about -60%; inconclusive = no clear call, values can overlap the other calls; inactive = above about -39%
#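 Two compound doses tested in HFFs infected with HCMV-luciferase, MOI 1 PFU/cell, 72 h at 37C. Lysate luminescence read with OneGlo; data normalized against buffer-only and 10uM Salinomycin inhibitor controls.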
# Vaccinia mCherry – vaccinia inhibition (mCherry reporter); 0.63% of 310,000 active; Vaccinia virus mCherry reporter infection, fluorescence; AID 720579; Potency, µM (series often up to 36.5 µM), for the others: at the highest dose activity change, negative = inhibition, hits mostly inhibitors; calls by dose curve; tested in A549 cells; note: potency is the fitted concentration of half-maximal effect; nearly all actives have a fitted effect of over 35% in size
# VACV Venus inh – inhibitors of vaccinia virus (Venus reporter) | Vaccinia virus Venus reporter expression, fluorescence | Potency, µM (doses to about 36.5 µM), without a hit: at the top dose activity change, negative = inhibition, usual class: inhibitors | 0.46% of 330,000 active | AID 720580; calls by dose curve; tested in A549 cells; note: potency is the fitted concentration of half-maximal effect; nearly all actives have a fitted effect of over 30% in size
# FMDV inh – foot and mouth disease virus antiviral activity; 1.2% of 410,000 active; AID 1159524; Potency, µM (highest dose often 57.9 µM), without a hit: at the top dose activity change, negative = inhibition, actives largely listed as inhibitors; FMDV antiviral cell-based qHTS; calls by dose curve; tested in HEK293T cells; note: read-out not given here; potency is the fitted concentration of half-maximal effect; nearly all actives have a fitted effect of over 45% in size
# Lassa entry inh – blocks Lassa virus binding to or entry into cells; Lassa virus pseudotype entry inhibition, cell reporter; Potency, µM (highest dose often 37.9 µM), inactives show top-dose activity change, negative = inhibition, hits mostly inhibitors; 1.2% of 300,000 active; calls by dose curve; tested in HEK293 cells; note: potency is the fitted concentration of half-maximal effect; nearly all actives have a fitted effect of over 50% in size
# MARV entry inh – blocks Marburg virus binding to or entry into cells; Potency, µM (titrated, usually from 37.8 µM), inactives show top-dose activity change, negative = inhibition, usual class: inhibitors; Marburg virus pseudotyped entry inhibition, cell reporter; AID 540276; 1.8% of 300,000 active; calls by dose curve; tested in HEK293 cells; note: potency is the fitted concentration of half-maximal effect
# * = called active by the depositor; i = inactive; ? = inconclusive; / = not tested or not shown; [ ] = remark or other dose. In the library only some 6.5% were active in any assay of this set; here they are far more common. % is set by controls: 0 for no effect and ±100 for the full control effect.
SMILES,HCMV antiviral,Vaccinia mCherry,VACV Venus inh,FMDV inh,Lassa entry inh,MARV entry inh
CC1=CC[C@@H](COc2ccccc2)O[C@@]2(C1)C(=O)N(Cc1ccc(Br)cc1)c1cccc(Br)c12,/,/,/,/,/,46.4%[14.2 µM]
CCOc1ccccc1NC(=O)N1CCc2c(sc3c2CCCC3)C1c1ccccc1 (stereo not given),2.7,i,-7.1%,-15.3%,8.5%[46.1 µM],/
O=C(Oc1c(CN2CCOCC2)cc(Cl)c2cccnc12)c1ccccc1Cl,-98.0*,3.55µM*,5.62µM*,-19.2%,?,?
COc1cc(/C=C/C(=O)OCC(=O)N2CCC(Cc3ccccc3)CC2)ccc1O,-18.2,i,-13.6%,31.6µM*,?,-8.6%
COc1ccc(-c2c3c(cc(C)[n+]2[O-])oc2ccc(OC)cc23)cc1,-91.4*,-10.2%,-25.0%,28.2µM*,?,-21.6%
CC(=O)Nc1ccc(CC(=O)NCCC(c2ccccc2)c2ccccc2)cc1,-19.9,-26.7%,-19.0%,-0.4%,0.891µM*,?
COc1ccccc1C(C)NCC(=O)c1c(C)[nH]c2ccccc12 (stereo not given),/,-13.3%,-9.9%,/,/,/
CCN1CCCC1CNC(=O)c1cnn(-c2nccc(-c3ccco3)n2)c1C1CC1 (stereo not given),/,-0.4%,-12.5%,-5.8%,/,/
N=c1sccn1CC(=O)NCc1ccc(Cl)cc1Cl,-35.5,i,-3.5%,14.6%,7.6%[46.1 µM],12.6µM*
O=S(=O)(Nc1c(S(=O)(=O)c2ccccc2)c2nc3ccccc3nc2n1C1CCCCC1)c1ccccc1,34.8,12.6µM*,10µM*,?,-4.6%,1.4%
COc1cccc(/C=C/C(=O)NNC(=O)CCN2CCN(Cc3ccccc3)CC2)c1,0.0,?,-22.5%,-23.7%,-22.2%[46.1 µM],?
CCOCCc1nn2c(=O)cc(COC(=O)CNC(=O)c3cccc(C)c3)nc2s1,20.8,2.2%,1.9%,-8.1%,2.0%[46.1 µM],/
Cc1ccccc1-c1nnnn1C1CCS(=O)(=O)C1 (stereo not given),-66.8*,/,/,-12.9%,/,/
O=S1(=O)N[C@H](Cc2ccccc2)COc2cc(F)ccc21,-22.3,/,/,/,3.1%[46.1 µM],/
CCOC(=O)N(O)c1ccc(C=Cc2ccccc2)cc1,-62.2*,?,?,15.5%,0.631µM*,1.26µM*
CCC(Sc1nc2ncccc2[nH]1)C(=O)NC1CCC(C)CC1 (stereo not given),-8.8,-24.3%,-8.4%,0.0%,/,/
Cc1cc(C(=O)COC(=O)c2ccccc2O)c(C)n1Cc1cccs1,-103.1*,/,/,28.2µM*,0.326µM*,0.82µM*
Nc1ccc(-c2nc3cc(N)ccc3s2)cc1,57.9,-1.1%,-8.2%,-10.8%,?,?
C#CCCCON=C1C[C@@H](O)[C@H](O)[C@H]2[C@@H]3C(=O)N(Cc4ccccc4)C(=O)[C@@H]3CC[C@H]12,/,/,/,/,/,11.0%[14.2 µM]
Cc1cc(C)cc(NC(=O)C2CCCN(C(=O)c3cnn(-c4ccccc4)c3-n3cccc3)C2)c1 (stereo not given),-25.7,-27.7%,-18.2%,-1.1%,-24.3%[46.1 µM],?
O=C(Nc1ccc(O)cc1)c1cc(S(=O)(=O)N2CCCC2)ccc1Cl,-97.0*,-18.0%,-17.2%,?,-1.9%,?
O=C(Nc1nc(-c2nc3ccccc3s2)cs1)c1ccc(S(=O)(=O)N2CCOCC2)cc1,?,?,?,?,-79.6%,?
Cc1ccc(N(CC(=O)NCCc2ccccc2)C(=O)c2csnn2)cc1,-87.6*,-4.3%,-2.5%,2.7%,-12.5%[46.1 µM],-7.7%[46.1 µM]
COc1ccc(S(=O)(=O)Nc2ccc3cn[nH]c3c2)cc1C,14.5,-15.7%,-13.7%,0.0%,2.2%,?
O=C1CCCc2c1[nH]c1c(Br)cccc21,-16.0,/,11.2µM*,-4.8%,-0.3%,15.9%[46.1 µM]
SMILES,HCMV antiviral,Vaccinia mCherry,VACV Venus inh,FMDV inh,Lassa entry inh,MARV entry inh
CNC(=O)[C@@H]1C[C@H](NC2CCCCCCC2)CN1Cc1cccc(OC)c1OC,/,-9.9%,-0.9%,-1.6%,/,/
COc1ccc(Br)cc1CSC(=N)N,?,-6.1%,0.4%,-25.4%,-0.3%[46.1 µM],12.6µM*
CC(C)[C@@H](CO[Si](C)(C)C(C)(C)C)N1CC=CS1(=O)=O,/,/,/,/,7.6%[46.1 µM],/
Cc1cc(C(=O)NNc2ccc(Cl)cc2)no1,-34.9,-23.3%,-9.9%,0.5%,-8.4%[46.1 µM],4.47µM*
Cn1nc(-c2ccc(OCC(N)=O)cc2)c2ccccc2c1=O,79.4,/,/,12.0%,9.7%,?
O=C1C=C(Nc2ccccc2O)c2ccccc2C1=O,-93.4*,5.01µM*,?,?,?,?
CCN(CC)CC(=O)Nc1cccc2c1C(=O)c1ccccc1C2=O,9.0,/,/,-25.8%,-25.3%,-0.5%
COc1ccc2[nH]cc(CCN(C)C)c2c1,-8.6,-16.2%,-9.0%,-23.4%,/,?
CC(C)c1cnc2c(c1SCC(=O)Nc1cccc([N+](=O)[O-])c1)c(=O)n(C)c(=O)n2C,20.5,-18.0%,-19.6%,27.2%,-22.1%[46.1 µM],/
Cc1cccc(NC(=O)c2ccc3ccccc3n2)c1C,139.6,-4.6%,-10.3%,8.6%,10µM*,?
CC1CCc2c(cc(-c3ccccc3)n2-c2ccc(C(=O)NC(C)C)cc2)C1 (stereo not given),-99.2*,-17.3%,-16.1%,-26.8%,?,/
CCCc1nc(Cl)c(C#N)c2c1CCCC2,-37.7,-7.8%,-8.6%,-7.6%,-1.1%,1.4%[46.1 µM]
Cc1ccc(S(=O)(=O)Nc2cccc3cccnc23)cc1,-105.2*,?,?,28.2µM*,?,?
COc1cc2c(NC3CCN(C)CC3)nc(N3CCCN(C)CC3)nc2cc1OCCCN1CCCCC1,/,3.98µM*,3.55µM*,/,/,/
COC(=O)c1cc(=O)c(O)c2c(O)c(O)ccc2c1,/,-2.1%,0.0%,-10.0%,/,/
CCc1nnc(N/N=C/c2ccccc2F)n1N,-80.0*,?,?,17.8%,/,?
COc1cc(NC(=O)CSc2nc3ccccc3nc2Cc2ccc(Cl)cc2)cc(OC)c1,0.0,-20.8%,-14.5%,2.51µM*,-15.7%[46.1 µM],/
O=C(CCCN1C(=O)/C(=C/c2ccccc2)SC1=S)NCCCn1ccnc1,-97.6*,/,/,-11.5%,/,/
CCOC(=O)c1cnc2c(C(F)(F)F)cccc2c1N1CCOCC1,?,/,-29.9%,31.6µM*,-3.7%,-24.0%
CC(=NNC(N)=S)c1ccc2cc3c(cc2c1)OCO3,111.3,?,2µM*,12.3%,/,/
Cc1ccccc1C(=O)NC1CCN(CC(=O)Nc2ccccc2)CC1,-89.6*,/,/,-10.4%,/,/
CC1CC2C3CCC4=CC(=O)C=C[C@]4(C)[C@@]3(Cl)C(O)C[C@]2(C)C1(OC(=O)c1ccco1)C(=O)CCl (stereo not given in full),/,i,-0.5%,3.8%,/,/
CCCOc1ccc(C(=O)N/N=C/c2c[nH]c3ccc(Br)cc23)cc1,-30.5,-25.2%,-16.5%,-10.7%,?,-15.2%[46.1 µM]

# Screening data as filed in PubChem.
